Measured values published in PubChem BioAssay (EPA / NIEHS).
Results filed as inconclusive are left out. Some structures have more than one record in an assay (separate samples or runs), and their calls can disagree. Activity calls are given as the source filed them. The calls were made as follows, unless noted: active = hit-call score of the fitted dose curve at least 0.9, where 1 is the maximum; inconclusive = response in the unintended direction; inactive = score below 0.9.

Columns and labels:
[1] = BSK_4H_Eotaxin3: BioMAP Diversity Plus: 4H Assay for Eotaxin 3 Biomarker Activity (AID 2283000; active = hit-call score of the fitted dose curve at least 0.9, where 1 is the maximum; inactive = score below 0.9); conditions: primary human endothelial cells (HUVEC); actives raise or lower the signal
Summary of the method: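 Readout is Eotaxin-3 (CCL26) level by ELISA in primary human umbilical vein endothelial cells harvested 24 h after chemical exposure; activity fitted in both directions against DMSO control.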

[2] = target: human Peroxisome Proliferator-activated Receptor alpha (PPARa), PPARA (gene 5465) (UniProt Q07869); test: ATG_PPARa_TRANS: Attagene TRANS-FACTORIAL HepG2 Assay for human Peroxisome Proliferator-activated Receptor alpha (PPARa) (AID 2283001);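 as to AC50: potency for gain of reporter signal over DMSO so agonist or activator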
Summary of the method: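 Gain-of-signal endpoint: reporter mRNA induction relative to DMSO, detected by fluorescent RT-PCR and capillary electrophoresis. HepG2 cells transiently carried GAL4-UAS-driven reporter units plus NR-Gal4 fusion; exposure lasted 24 h.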

[3] = target: human Peroxisome Proliferator-activated Receptor delta (PPARd), PPARD (gene 5467) (UniProt Q03181); test: ATG_PPARd_TRANS: Attagene TRANS-FACTORIAL HepG2 Assay for human Peroxisome Proliferator-activated Receptor delta (PPARd) (AID 2283002)
Summary of the method: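 Measured quantity: GAL4-UAS reporter transcript induction in HepG2 after 24 h chemical dosing, with NR-Gal4 chimeras supplied by transient transfection. Detection by RT-PCR and capillary electrophoresis; upward fit against DMSO.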

[4] = read-out: Intercellular Adhesion Molecule 1 (ICAM1), ICAM1 (gene 3383); test: BSK_3C_ICAM1: BioMAP Diversity Plus: 3C Assay for Intercellular Adhesion Molecule 1 (ICAM1) Biomarker Activity (AID 2283003; active = hit-call score of the fitted dose curve at least 0.9, where 1 is the maximum; inactive = score below 0.9); conditions: primary human endothelial cells (HUVEC); actives raise or lower the signal
Summary of the method: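 ICAM-1 levels measured by ELISA after HUVEC cultures in the 3C system had been dosed for 24 h. Gain or loss of signal relative to DMSO was fitted in both directions.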

[5] = BSK_3C_Proliferation: Cell Proliferation Assessment in the BioMAP Diversity Plus: 3C Assay (AID 2283006; active = hit-call score of the fitted dose curve at least 0.9, where 1 is the maximum; inactive = score below 0.9;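 as to AC50: potency may reflect either rise or fall in cell number versus DMSO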); conditions: primary human endothelial cells (HUVEC)
Summary of the method: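 Read-out is total protein by SRB absorbance at 560 nm, taken as a proxy for relative cell number. Primary human umbilical vein endothelium cultured below confluence was dosed for 48 h, TCA-fixed and SRB-stained; curves were fitted bidirectionally versus DMSO.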

[6] = target: Peroxisome proliferator-activated receptor gamma (Homo sapiens) (UniProt P37231); test: ATG_PPARg_TRANS: Attagene TRANS-FACTORIAL HepG2 Assay for human Peroxisome Proliferator-activated Receptor-gamma (PPARg) (AID 2283007)
Summary of the method: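 Liver-derived HepG2 cells expressing an exogenous NR-Gal4 chimera alongside GAL4-UAS reporter genes; 24 h exposure. Fluorescence of reporter RT-PCR products, separated by capillary electrophoresis, gives mRNA induction relative to DMSO.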

[7] = target: human Retinoic Acid Receptor beta (RARb), RARB (gene 5915) (UniProt P10826); test: ATG_RARb_TRANS: Attagene TRANS-FACTORIAL HepG2 Assay for human Retinoic Acid Receptor beta (AID 2283004)
Summary of the method: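 Readout is reporter mRNA induction: RNA reverse-transcribed, PCR-amplified, FAM-labelled, HpaI-cut and resolved by capillary electrophoresis. Transiently transfected HepG2 cells carrying exogenous NR–Gal4 chimeras were dosed for 24 h; activity fitted upward relative to DMSO.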

[8] = target: Nuclear receptor subfamily 1 group I member 2 (Homo sapiens) (UniProt O75469); test: ATG_PXR_TRANS: Attagene TRANS-FACTORIAL HepG2 Assay for human Pregnane X Receptor (PXR) (AID 2283008)
Summary of the method: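 HepG2 cells transiently transfected with GAL4-UAS reporter units and PXR-Gal4 chimera, exposed 24 h. Reporter mRNA quantified by RT-PCR, fluorescent labelling, HpaI digestion and capillary electrophoresis; gain of signal vs DMSO.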

[9] = target: human Retinoic Acid Receptor gamma (RARg), RARG (gene 5916) (UniProt P13631); test: ATG_RARg_TRANS: Attagene TRANS-FACTORIAL HepG2 Assay for human Retinoic Acid Receptor gamma (RARg) (AID 2283009)
Summary of the method: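 Transient transfection of HepG2 with multi-reporter constructs, then 24 h chemical treatment. Total RNA isolated, reverse-transcribed, PCR-amplified, fluorescently labelled and resolved by capillary electrophoresis; activity scored as mRNA induction versus DMSO.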

[10] = target: Retinoic acid receptor alpha (Homo sapiens) (UniProt P10276); test: ATG_RARa_TRANS: Attagene TRANS-FACTORIAL HepG2 Assay for human Retinoic Acid Receptor alpha (RARa) (AID 2283005)
Summary of the method: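 HepG2 cells transiently transfected with multiple reporter units expressing chimeric RARα-GAL4 fusion, with GAL4-UAS-driven reporters. After 24 h compound exposure, reporter mRNA induction quantified by RT-PCR and capillary electrophoresis with fluorescent labeling; gain-of-signal fitted relative to DMSO control.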

Measured: AC50

Sequence of human Retinoic Acid Receptor gamma (RARg), RARG (gene 5916) (P13631 whole entry, looked up): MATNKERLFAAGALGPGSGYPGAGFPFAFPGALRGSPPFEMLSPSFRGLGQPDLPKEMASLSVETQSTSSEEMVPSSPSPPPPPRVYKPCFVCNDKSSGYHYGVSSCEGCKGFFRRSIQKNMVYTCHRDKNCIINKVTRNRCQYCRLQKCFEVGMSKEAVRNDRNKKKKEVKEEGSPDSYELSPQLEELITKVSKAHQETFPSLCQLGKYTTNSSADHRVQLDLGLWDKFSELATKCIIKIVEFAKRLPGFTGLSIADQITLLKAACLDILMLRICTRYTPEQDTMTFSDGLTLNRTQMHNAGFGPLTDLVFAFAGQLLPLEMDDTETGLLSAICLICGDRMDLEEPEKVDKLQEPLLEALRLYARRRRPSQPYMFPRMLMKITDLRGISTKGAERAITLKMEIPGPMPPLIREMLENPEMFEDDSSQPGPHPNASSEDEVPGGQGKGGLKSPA
Sequence of Nuclear receptor subfamily 1 group I member 2 (Homo sapiens) (O75469 whole entry, looked up, the tested form may be a part): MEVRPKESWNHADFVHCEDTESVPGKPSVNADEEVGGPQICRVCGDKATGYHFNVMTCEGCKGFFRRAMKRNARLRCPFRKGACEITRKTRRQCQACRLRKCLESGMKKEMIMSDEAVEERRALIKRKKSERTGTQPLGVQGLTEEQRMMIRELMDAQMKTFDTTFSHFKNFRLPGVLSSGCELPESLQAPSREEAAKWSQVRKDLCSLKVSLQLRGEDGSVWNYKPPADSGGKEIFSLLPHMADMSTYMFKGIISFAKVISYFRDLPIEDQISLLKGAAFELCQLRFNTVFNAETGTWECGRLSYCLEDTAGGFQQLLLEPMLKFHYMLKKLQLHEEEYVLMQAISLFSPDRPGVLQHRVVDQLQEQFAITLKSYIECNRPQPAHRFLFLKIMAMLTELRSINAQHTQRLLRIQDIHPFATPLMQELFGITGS
Sequence of human Peroxisome Proliferator-activated Receptor delta (PPARd), PPARD (gene 5467) (Q03181 whole entry, looked up, the tested form may be a part): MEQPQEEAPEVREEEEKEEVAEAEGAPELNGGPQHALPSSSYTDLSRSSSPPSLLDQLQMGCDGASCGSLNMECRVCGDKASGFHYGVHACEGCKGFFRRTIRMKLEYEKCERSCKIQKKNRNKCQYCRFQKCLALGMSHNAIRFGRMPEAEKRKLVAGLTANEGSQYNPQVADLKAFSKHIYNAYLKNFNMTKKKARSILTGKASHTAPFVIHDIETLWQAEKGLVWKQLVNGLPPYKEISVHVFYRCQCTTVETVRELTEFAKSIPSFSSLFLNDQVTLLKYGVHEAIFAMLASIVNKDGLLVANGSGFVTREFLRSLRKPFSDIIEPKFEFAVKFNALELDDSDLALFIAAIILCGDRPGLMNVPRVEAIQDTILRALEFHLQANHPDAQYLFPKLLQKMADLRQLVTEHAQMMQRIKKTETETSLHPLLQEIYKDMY
Sequence of human Retinoic Acid Receptor beta (RARb), RARB (gene 5915) (P10826 whole entry, looked up, the tested form may be a part): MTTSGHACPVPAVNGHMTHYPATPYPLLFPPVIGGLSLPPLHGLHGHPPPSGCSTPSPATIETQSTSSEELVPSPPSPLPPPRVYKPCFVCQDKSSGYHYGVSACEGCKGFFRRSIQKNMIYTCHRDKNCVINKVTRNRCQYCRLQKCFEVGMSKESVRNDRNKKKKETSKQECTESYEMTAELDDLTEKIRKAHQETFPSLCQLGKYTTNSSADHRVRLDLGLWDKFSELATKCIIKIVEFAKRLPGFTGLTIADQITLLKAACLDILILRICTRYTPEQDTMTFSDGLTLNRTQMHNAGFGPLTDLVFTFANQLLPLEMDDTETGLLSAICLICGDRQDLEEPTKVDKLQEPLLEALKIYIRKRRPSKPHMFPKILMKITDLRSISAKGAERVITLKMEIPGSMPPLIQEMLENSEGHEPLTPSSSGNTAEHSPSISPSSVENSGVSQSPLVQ
Sequence of Peroxisome proliferator-activated receptor gamma (Homo sapiens) (P37231 whole entry, looked up, the tested form may be a part): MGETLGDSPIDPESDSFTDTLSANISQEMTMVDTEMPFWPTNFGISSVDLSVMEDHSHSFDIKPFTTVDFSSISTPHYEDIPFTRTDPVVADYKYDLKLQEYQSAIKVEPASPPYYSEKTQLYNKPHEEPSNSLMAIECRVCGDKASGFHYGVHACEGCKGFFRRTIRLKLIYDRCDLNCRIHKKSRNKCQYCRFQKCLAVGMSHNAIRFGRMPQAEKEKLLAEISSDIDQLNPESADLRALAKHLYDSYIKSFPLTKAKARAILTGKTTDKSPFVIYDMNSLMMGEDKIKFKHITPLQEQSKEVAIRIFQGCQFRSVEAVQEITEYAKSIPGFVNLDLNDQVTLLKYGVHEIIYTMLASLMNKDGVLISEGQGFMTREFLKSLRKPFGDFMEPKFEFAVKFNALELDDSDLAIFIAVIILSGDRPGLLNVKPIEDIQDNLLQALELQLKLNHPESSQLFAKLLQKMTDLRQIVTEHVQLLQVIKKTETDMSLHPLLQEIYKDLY
Sequence of Retinoic acid receptor alpha (Homo sapiens) (P10276 whole entry, looked up, the tested form may be a part): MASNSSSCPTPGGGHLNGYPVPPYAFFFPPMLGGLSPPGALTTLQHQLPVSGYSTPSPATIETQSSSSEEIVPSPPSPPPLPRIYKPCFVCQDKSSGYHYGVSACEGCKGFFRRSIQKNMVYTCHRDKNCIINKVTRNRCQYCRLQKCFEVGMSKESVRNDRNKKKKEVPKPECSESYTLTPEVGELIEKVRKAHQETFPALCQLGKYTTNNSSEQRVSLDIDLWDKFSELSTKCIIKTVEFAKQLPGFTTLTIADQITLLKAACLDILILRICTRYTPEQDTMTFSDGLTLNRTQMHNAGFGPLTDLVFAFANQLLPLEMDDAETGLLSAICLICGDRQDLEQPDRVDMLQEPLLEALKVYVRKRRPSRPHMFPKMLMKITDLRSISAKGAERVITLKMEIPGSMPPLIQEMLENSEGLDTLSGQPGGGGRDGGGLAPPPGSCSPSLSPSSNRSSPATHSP
Sequence of human Peroxisome Proliferator-activated Receptor alpha (PPARa), PPARA (gene 5465) (Q07869 whole entry, looked up, the tested form may be a part): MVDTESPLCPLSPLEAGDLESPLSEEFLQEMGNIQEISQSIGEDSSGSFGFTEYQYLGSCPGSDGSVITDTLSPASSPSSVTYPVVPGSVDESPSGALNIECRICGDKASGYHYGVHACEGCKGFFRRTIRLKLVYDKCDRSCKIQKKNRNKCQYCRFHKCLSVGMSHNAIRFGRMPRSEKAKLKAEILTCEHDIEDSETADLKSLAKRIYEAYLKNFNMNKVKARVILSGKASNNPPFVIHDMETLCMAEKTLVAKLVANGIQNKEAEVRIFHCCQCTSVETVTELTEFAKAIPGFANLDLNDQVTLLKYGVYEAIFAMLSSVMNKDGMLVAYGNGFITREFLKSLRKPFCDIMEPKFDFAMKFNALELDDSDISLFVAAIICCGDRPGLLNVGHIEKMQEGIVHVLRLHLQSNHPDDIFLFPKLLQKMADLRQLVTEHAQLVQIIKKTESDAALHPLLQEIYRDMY

C=CC(=O)OCCCCCCOC(=O)C=C
inactive: [2] | [3]
active: [1] 12.4 µM | [4] 29.3 µM | [5] 8.97 µM | [6] 6.09 µM

CCOC(=O)C1=NN(c2ccc(Cl)cc2Cl)C(C)(C(=O)OCC)C1 (centres undefined)
inactive: [1] | [2] | [3] | [4] | [7] | [5] | [9]
active: [6] 87.1 µM | [8] 10.1 µM

CCC1(C)C(=O)N(Cl)C(=O)N1Cl (centres undefined)
inactive: [1] | [2] | [3] | [4] | [5] | [6] | [8]

CC(C)c1cccc(C(C)C)c1N
inactive: [2] | [4] | [10] | [5] | [8] | [9]
active: [1] 33.1 µM

C=CC(=O)OCC(C)OCC(C)OCC(C)OC(=O)C=C (centres undefined)
active: [1] 8.38 µM | [4] 28.2 µM | [5] 9.51 µM | [6] 10.3 µM | [8] 9.63 µM
inactive: [2] | [3] | [9]

O=C(Oc1ccccc1)c1ccccc1C(=O)Oc1ccccc1
active: [6] 47.6 µM
inactive: [1] | [2] | [3] | [4] | [5] | [8]

CCCCCC1=CCCC1=O
active: [6] 35.4 µM | [8] 11.4 µM
inactive: [1] | [2] | [3] | [4] | [5]

Fc1ccc(Br)cc1
inactive: [1] | [2] | [4] | [7] | [10] | [5] | [8] | [9]

c1ccc2sc(SSN3CCOCC3)nc2c1
active: [1] 5.26 µM | [4] 20 µM | [5] 0.828 µM | [6] 23.2 µM | [8] 45.3 µM
inactive: [2]

CCOC(=O)/C=C\C(=O)OCC
active: [2] 49.6 µM | [6] 9.4 µM
inactive: [1] | [3] | [4] | [7] | [10] | [5] | [8] | [9]

Nc1nc(N)nc(-c2ccccc2)n1
inactive: [1] | [2] | [4] | [5] | [6] | [8]

Clc1cc(Cl)c(Cl)c(Cl)c1Cl
active: [1] 31.4 µM | [8] 27.6 µM
inactive: [2] | [4] | [7] | [10] | [5] | [9]

CC(C)[N+](C)(CCOC(=O)C1c2ccccc2Oc2ccccc21)C(C)C
active: [6] 58.2 µM
inactive: [1] | [2] | [4] | [5] | [8]

C=CCCCCCCCCC=O
inactive: [1] | [2] | [4] | [5] | [8]
active: [6] 61.7 µM

Oc1c(Cl)cc(Cl)c(Cl)c1Cl
active: [1] 32.5 µM | [2] 27.2 µM | [4] 28.3 µM | [5] 20 µM | [6] 27 µM
inactive: [3] | [10] | [9]

C=CC(=O)OCCCCCCCC(C)C
active: [5] 9.67 µM | [6] 27.1 µM
inactive: [1] | [2] | [3] | [4] | [8]

CCCC(C)C(=O)OCC (centres undefined)
inactive: [1] | [2] | [4] | [7] | [5] | [6] | [9]

CCCCCCCCCCCC(C)=O
active: [1] 30.1 µM | [4] 32.5 µM | [5] 20 µM | [6] 51 µM
inactive: [2] | [10] | [8] | [9]

CC/C=C\CCOC(=O)c1ccccc1O
active: [1] 20 µM | [4] 31.3 µM | [5] 22.8 µM | [6] 39.5 µM
inactive: [2] | [3] | [8] | [9]

CC(c1cc(C(C)(C)C)cc(C(C)(C)C)c1O)c1cc(C(C)(C)C)cc(C(C)(C)C)c1O
active: [1] 1.65 µM | [5] 5.09 µM | [8] 0.0816 µM
inactive: [2] | [4] | [10]

CC1(C)CC(O)CC(C)(C)N1[O]
inactive: [1] | [2] | [3] | [4] | [5] | [6]

c1ccc2c(c1)[nH]c1ccccc12
inactive: [1] | [2] | [3] | [4] | [5] | [6] | [9]
active: [5] 9.38 µM | [8] 27.4 µM

Nc1cccc(N)n1
inactive: [1] | [2] | [3] | [4] | [7] | [5] | [6] | [8]

CC(CCC(=O)O)(c1ccc(O)cc1)c1ccc(O)cc1
inactive: [1] | [2] | [3] | [4] | [5]

Cc1ccc([N+](=O)[O-])cc1N
inactive: [1] | [2] | [4] | [5] | [6] | [8]

C=C(C)C(=O)OCCCCCCCCCCCC
active: [6] 122 µM
inactive: [1] | [2] | [3] | [4] | [5] | [8]

CCCCCCCCCCCC(=O)N(C)CC(=O)O
inactive: [1] | [4] | [10] | [5] | [8]
active: [2] 7.45 µM | [5] 15.2 µM | [6] 13.1 µM
